Glyco luc inh: N-linked glycosylation inhibition; AID 588692; 0.23% of 360,000 active; reporter increase, % at 12.5 µM; D54 ERlucT glycosylation luciferase reporter, 24 h; percent of 100 nM tunicamycin response;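 active means mean luciferase reporter signal, scaled so untreated is 0 and the glycosylation-blocking control 100, at or above a set limit in every replicate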;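 further: luciferase carries N-glycosylation sites so blocking glycosylation raises the light; 0% = median of neutral control wells and 100% = median of 100 nM tunicamycin wells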
NSD2 HMT inh: blocks human histone methyltransferase NSD2; inhibition, % at 12.5 µM; NSD2 peptide methylation, AlphaScreen, 120 min; O96028; 0.54% of 310,000 active; AID 743445; in the data active means inhibition above about 50%
Target sequence (O96028 whole entry, looked up): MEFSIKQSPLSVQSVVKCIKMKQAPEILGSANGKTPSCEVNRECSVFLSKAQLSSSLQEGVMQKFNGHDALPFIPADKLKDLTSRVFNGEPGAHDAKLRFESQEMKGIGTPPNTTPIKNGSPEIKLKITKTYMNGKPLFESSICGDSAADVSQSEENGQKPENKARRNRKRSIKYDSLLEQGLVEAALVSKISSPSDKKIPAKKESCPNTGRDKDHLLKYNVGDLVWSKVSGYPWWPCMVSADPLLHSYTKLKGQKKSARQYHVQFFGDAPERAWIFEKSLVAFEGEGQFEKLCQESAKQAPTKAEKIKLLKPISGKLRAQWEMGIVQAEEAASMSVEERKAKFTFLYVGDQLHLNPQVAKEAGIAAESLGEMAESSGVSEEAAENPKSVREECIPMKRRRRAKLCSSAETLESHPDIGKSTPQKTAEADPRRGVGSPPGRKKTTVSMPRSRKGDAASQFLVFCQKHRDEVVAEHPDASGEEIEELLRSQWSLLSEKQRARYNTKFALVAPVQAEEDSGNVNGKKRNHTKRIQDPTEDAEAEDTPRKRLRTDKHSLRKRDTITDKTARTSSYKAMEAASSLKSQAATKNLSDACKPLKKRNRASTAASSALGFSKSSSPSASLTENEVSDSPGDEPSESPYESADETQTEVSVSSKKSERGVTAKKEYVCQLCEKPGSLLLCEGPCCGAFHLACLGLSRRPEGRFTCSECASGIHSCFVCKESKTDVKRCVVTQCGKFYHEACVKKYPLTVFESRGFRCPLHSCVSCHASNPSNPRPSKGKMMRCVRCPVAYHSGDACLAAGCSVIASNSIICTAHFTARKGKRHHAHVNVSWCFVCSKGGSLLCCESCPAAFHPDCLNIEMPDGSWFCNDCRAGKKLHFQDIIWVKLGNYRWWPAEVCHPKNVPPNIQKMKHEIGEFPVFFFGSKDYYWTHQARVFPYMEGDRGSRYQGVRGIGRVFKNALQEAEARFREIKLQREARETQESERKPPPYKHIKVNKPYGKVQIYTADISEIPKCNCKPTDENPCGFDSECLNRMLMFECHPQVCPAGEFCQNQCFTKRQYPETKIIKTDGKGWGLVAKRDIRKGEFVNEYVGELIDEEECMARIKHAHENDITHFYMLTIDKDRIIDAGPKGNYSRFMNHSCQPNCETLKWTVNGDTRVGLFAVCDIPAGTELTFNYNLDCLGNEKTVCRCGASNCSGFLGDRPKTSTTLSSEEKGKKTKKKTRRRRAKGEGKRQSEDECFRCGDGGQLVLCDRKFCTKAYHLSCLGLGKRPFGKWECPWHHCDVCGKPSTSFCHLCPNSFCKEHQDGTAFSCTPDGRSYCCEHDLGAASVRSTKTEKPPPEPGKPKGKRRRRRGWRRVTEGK
EBV LMP1 NFkB: Epstein-Barr LMP1 NF-kappaB reporter inhibition. LMP1-induced NF-kappaB luciferase reporter cells, luminescence. 0.69% of 350,000 active. inhibition, % at 12.5 µM; in the data active means inhibition above about 41%;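 further: 0% = neutral control wells and 100% = reference inhibitor control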
PAX8 inh HTS: lowers PAX8-driven luciferase in RMG-I cells; RMG-I TPO-luciferase reporter, SteadyGlo, 24 h; inhibition, % at 12.6 µM; AID 652154; 1.2% of 360,000 active;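 active means mean replicate inhibition at least 60% with every replicate also reaching 60%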;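 further: luciferase light reporting Pax8 driven TPO promoter activity; plate controls were median of neutral control wells for no effect and mitoxantrone controls for full effect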
Env fusion inh: inhibitors of HIV Env-mediated cell fusion; 1.1% of 360,000 active; AID 651610; inhibition, % at 12.3 µM; HeLa-JRFL Env/CEM21 cell fusion, luciferase;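 active means mean replicate inhibition score of at least 50 and every replicate individually at or above 50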;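 further: 0% = plate neutral controls and 100% = maraviroc near 300 nM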
Shn3 inh set2: Schnurri-3 reporter inhibition in Clone20 osteoblasts; 0.52% of 360,000 active; Clone20 osteoblast Shn3 3'UTR firefly luciferase, 24 h; AID 588674; inhibition, % at 12.5 µM;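 active means mean inhibition of at least 75% with every replicate also reaching 75%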;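 further: 0% = median of neutral control wells and 100% = pilot-screen positive control compound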
Starred values were filed as active, the others as inactive; [ ] = dose if it differs, or a comment. Hits are enriched below; roughly 2.8% of the tested compounds scored in any of these assays.

Results for O=C(C1CC1)N1C[C@H]2[C@@H](c3ccccc31)[C@H](CO)N2Cc1ccccc1Cl ?
PAX8 inh HTS: 25

Results for C[C@@H]1CCCCO[C@H](CN(C)C(=O)Nc2ccccc2)[C@H](C)CN([C@H](C)CO)C(=O)c2cc(NS(=O)(=O)c3cccs3)ccc2O1 ?
PAX8 inh HTS: 20; Env fusion inh: -25[16.7 µM]

How did O=C(C[C@H]1C[C@@H]2c3cc(NS(=O)(=O)c4ccc(F)cc4)ccc3O[C@@H]2[C@@H](CO)O1)N1CCc2ccccc2C1 do in these assays?
PAX8 inh HTS: 87*; Env fusion inh: 15[16.7 µM]

Results for Cc1c(Cl)cccc1Nc1nc(N)nc(CN2CCc3ccccc3C2)n1 ?
Glyco luc inh: 44*; NSD2 HMT inh: 2; EBV LMP1 NFkB: -10; PAX8 inh HTS: 13; Env fusion inh: -93; Shn3 inh set2: 11

What do the screens show for `COc1cc(S(=O)(=O)NCc2ccncc2)ccc1Br`?
Glyco luc inh: -1; NSD2 HMT inh: 11; EBV LMP1 NFkB: 26; PAX8 inh HTS: 26; Env fusion inh: 65*; Shn3 inh set2: 78

What do the screens show for `CN(Cc1c(C(=O)N/N=C/c2ccccc2O)nnn1-c1nonc1N)C1CCCCC1`?
Glyco luc inh: -7; NSD2 HMT inh: -2; EBV LMP1 NFkB: 27; PAX8 inh HTS: 70*; Env fusion inh: -2; Shn3 inh set2: 83

What do the screens show for `C[C@H](CO)N1C[C@H](C)[C@@H](CN(C)Cc2ccc(Oc3ccccc3)cc2)OCc2ccccc2-c2c(n(C)c3ccccc23)C1=O`?
PAX8 inh HTS: 89*

Results for CO[C@@H]1CN(C)C(=O)c2cc(NC(=O)Nc3cccc(F)c3)ccc2OC[C@@H](C)N(C(=O)Nc2c(C)noc2C)C[C@@H]1C ?
PAX8 inh HTS: -8; Env fusion inh: 0[16.7 µM]

Results for NC(=O)NCC#Cc1ccc2c(c1)[C@]1(C(=O)N2)[C@H](c2ccccc2OCCO)N2[C@H](c3ccccc3)[C@H](c3ccccc3)OC(=O)[C@H]2[C@@H]1C(=O)N1CCCCCCC1 ?
PAX8 inh HTS: 23; Env fusion inh: -16[16.7 µM]

How did C[C@@H]1CN([C@H](C)CO)C(=O)c2cccc(NC(=O)NC3CCCCC3)c2O[C@H]1CN(C)S(=O)(=O)c1ccc(F)cc1 do in these assays?
PAX8 inh HTS: 0

How did O=C(Nc1nc(-c2cc(Cl)sc2Cl)cs1)c1ccc(Br)s1 do in these assays?
Glyco luc inh: 1; NSD2 HMT inh: 4; EBV LMP1 NFkB: 44*; PAX8 inh HTS: -2; Env fusion inh: inconclusive; Shn3 inh set2: -1

How did C[C@H]1CN([C@@H](C)CO)C(=O)c2cc(/C=C/c3ccccc3)cnc2O[C@H]1CN(C)C(=O)c1ccc2c(c1)OCO2 do in these assays?
PAX8 inh HTS: 12; Env fusion inh: 11[16.7 µM]

Results for C[C@@H]1CN([C@@H](C)CO)C(=O)c2cc(NC(=O)Nc3ccc(C(F)(F)F)cc3)ccc2O[C@@H](C)CCCCO[C@@H]1CN(C)S(=O)(=O)c1cccs1 ?
PAX8 inh HTS: -11; Env fusion inh: -12[16.7 µM]

Results for CNC[C@@H]1Oc2ccc(NC(=O)CCCN(C)C)cc2C(=O)N([C@H](C)CO)C[C@@H]1C ?
PAX8 inh HTS: -5; Env fusion inh: -5[16.7 µM]

How did Cc1noc(C)c1NC(=O)N(C)C[C@H]1OCCCC[C@@H](C)Oc2ccc(NS(=O)(=O)c3ccc(F)cc3)cc2C(=O)N([C@H](C)CO)C[C@@H]1C do in these assays?
PAX8 inh HTS: -18; Env fusion inh: 60*[16.7 µM]

Results for COc1cccc(-c2ccc3c(c2)O[C@H](CN(C)Cc2cncnc2)[C@H](C)CN([C@@H](C)CO)S3(=O)=O)c1 ?
Env fusion inh: -21[16.7 µM]

How did C#CCN(C[C@@H]1[C@@H](OC(=O)NCc2ccc(OC)c(OC)c2)[C@@H](OC(=O)NCc2ccc(OC)c(OC)c2)CN(C(=O)OC(C)C)N1C(=O)OC(C)C)S(=O)(=O)c1ccc(C)cc1 do in these assays?
Glyco luc inh: -1; EBV LMP1 NFkB: -38; PAX8 inh HTS: -7; Env fusion inh: -76; Shn3 inh set2: 74

Results for CCOC(=O)C(Cc1ccccc1)C(=O)NCc1ccccc1 (stereo not given) ?
Glyco luc inh: 0; NSD2 HMT inh: -2; EBV LMP1 NFkB: 8; PAX8 inh HTS: 19; Env fusion inh: 3; Shn3 inh set2: -1

What do the screens show for `CC(C)(C)c1cc(C(=O)N/N=C/c2ccccc2O)n(-c2ccccc2)n1`?
Glyco luc inh: -13; NSD2 HMT inh: -1; EBV LMP1 NFkB: 9; PAX8 inh HTS: -12; Env fusion inh: 3; Shn3 inh set2: 91*

Bioassay records deposited in PubChem by Broad Institute.
